# Laboratory results: PubChem BioAssay (NCI)
# Compounds without any hit were thinned out: in the full panel of roughly 83,000, 20% have a hit.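 Values shown are percent growth following 48 h exposure of cells in 96-well plates to a single concentration of compound; below 10 was considered active.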 Values without a mark were called inactive. The source made the active and inactive calls.
# Test system: DU-145 prostate
# Assay: NCI-60 one-dose screen, 48 h (100 = growth as untreated, 0 = no growth, -100 = all killed)
# Conditions: 10 µM unless noted
row,SMILES,growth
1,O=c1oc2c(cnc3ccccc32)cc1-c1cccc(Cl)c1,108%
2,CCOC(=O)c1c(C)nc2c(c1N)C(=O)C(=O)N2Cc1ccc(OC)cc1,84.7%
3,CCNC(=O)N1CCc2c(Br)c3c(c(OC)c2C1Cc1ccc(OC)cc1)OCO3 (stereo not given),54.5%
4,COc1cc2c(c(OC)c1OC)CCC(c1cccc(C(=O)Nc3ccc(Br)cc3)c1)O2 (stereo not given),71%
5,OC1CSSC1Cn1cnc2c(Nc3ccc(OCc4cccc(F)c4)c(Cl)c3)ncnc21 (stereo not given),-36.8% (active)
6,Cc1ccc(OCCOCCOCCOc2ccc(C)n(O)c2=S)c(=S)n1O,50.5%
7,C=CN(C(=O)N1CCN(c2cc3c(cc2F)c(=O)c(C(=O)O)cn3C2CC2)CC1)c1nc(-c2ccc(Cl)cc2)cs1,81.1%
8,C#CCOc1cccc(Nc2ncnc3cc(NC(=O)CCl)ccc23)c1,-77.1% (active)
9,Cc1nc2ccccc2c(/C=C/c2ccc(F)cc2)c1C(=O)/C=C/c1ccccc1,10.2%
10,COc1cc(/C=C/C(=O)N2CCN(C(=O)c3cc(OC)c(OC)c(OC)c3)CC2)ccc1OCCCOc1cc2c(cc1OC)C(=O)N1CCC[C@H]1C=N2,8.43% (active)
11,O=C(NC1CCC(Br)CC1)C1CCCC(S(=O)(=O)NC2CCCCC2)C1 (stereo not given),29.9% [25 µM]
12,COc1cc(/C=C/c2cn[nH]c2-c2ccc(C)cc2)cc(OC)c1OC,43.4%
13,COc1ccc(C/C(C)=C(\c2ccc(Cl)cc2)c2ccc(OCCN3CCCC3)cc2)cc1,98.5%
14,CN(C)Cc1ccc(NC(=O)c2cncc(C#Cc3cnc(N)c4ncccc34)c2)cc1C(F)(F)F,64.1%
15,COC(=O)c1c(C)nc(C)c2c1C(=O)C=C(NCc1ccccc1)C2=O,95.8%
16,N#CSc1c[nH]c2ccc(/C=C/C(=O)/C=C(O)/C=C/c3ccc4[nH]cc(SC#N)c4c3)cc12,29%
17,Cc1ccc(-c2nc(SCC(=O)N3CCN(c4cc5c(cc4F)c(=O)c(C(=O)O)cn5C4CC4)CC3)nc(Cl)c2C#N)cc1,106%
18,COC(=O)/C=C1/SC(=NCc2ccccc2)N(CCc2c[nH]c3ccccc23)C1=O,72.5%
19,C=C(C)[C@@H]1CC[C@]2(C(=O)N3CCN(C)CC3)CC[C@]3(C)[C@H](CC[C@@H]4[C@@](C)(CCC(=O)O)[C@H](C(=C)C)CC[C@]43C)[C@@H]12,99.9%
20,Nc1[nH]nc2nc(-c3ccccc3)n3c4ccccc4nc3c12,117%

row,SMILES,growth
1,CN1CCOCCN(C)Cc2ccc3ccc(cc3c2)CN(C)CCOCCN(C)Cc2ccc3ccc(cc3c2)C1,57.8%
2,COc1ccc(/C=N/Nc2c3ccccc3nc3ccccc23)cc1,90.4%
3,C=C1C(=O)O[C@H]2[C@H]1CC/C(CNC(=O)Cc1c[nH]c3ccccc13)=C\CC[C@@]1(C)O[C@@H]21,26.5%
4,COc1ccc2c(c1)CC[C@@H]1[C@@H]2CC[C@]2(C)c3c(cc(C#N)c4c3sc3ccccc34)C[C@@H]12,121%
5,O=C(c1c[nH]c2ccccc12)c1n[nH]c(=S)n1-c1ccc([N+](=O)[O-])cc1,109%
6,Cc1c2cnccc2c(C)c2c1c1cc(CO)ccc1n2C,-0.903% (active)
7,COc1cc(-c2nccc3[nH]c(-c4cccc5[nH]ccc45)nc23)cc(OC)c1OC,22.7%
8,Clc1ccc(-c2nc(C(Cl)Cl)nc3cc(-c4ccccc4)nn23)cc1,-2.59% (active)
9,CC1=Nc2cnc(Nc3ccc(N4CCCCC4)cc3)nc2Nc2ccccc21,79.8%
10,CN(C)c1ccc([C@@H](C(=O)Nc2cccc([N+](=O)[O-])c2)N(C(=O)c2cc3ccccc3[nH]2)c2cccc([N+](=O)[O-])c2)cc1,107%
11,O=C(CSc1nnnn1-c1ccccc1)Nc1ccc(Oc2ccccc2)cc1,111%
12,COc1cc(/C=C/C(=O)c2cccc(-n3cc(-c4ccc(Cl)cc4)[nH]c3=O)c2)ccc1O,78.1%
13,Oc1c(CN2CCC(N3CCOCC3)CC2)cc(Cc2cc(CN3CCC(N4CCOCC4)CC3)c(O)c3ncccc23)c2cccnc12,34.5%
14,c1ccc2cc(Cn3cc(CSc4nc5ccccc5s4)nn3)ccc2c1,109%
15,CN(C)Cc1cc(C(C)(C)C)cc(Br)c1O,109%
16,CCN(CC)CCOc1ccc(/C(=C(\C)Cc2ccc(OC)cc2)c2ccc(OC(=O)NCc3ccccc3)cc2)cc1,78.9%
17,C=C1C(=O)O[C@H]2[C@H]1CC/C(COC(=O)NCc1ccc(Cn3c(=O)sn(-c4ccc(I)cc4)c3=O)cc1)=C\CC[C@@]1(C)O[C@@H]21,47.9%
18,O=c1oc2ccccc2cc1-c1nn(-c2ccccc2)cc1-c1nn[nH]n1,113%
19,O=c1oc2c(cc1-c1ccccc1)c(=O)[nH]c1ccccc12,105%
20,CC1=C(Cl)C(=O)c2cc(C)ccc2C1=O,115%
